JMJD2A Tudor inh: qHTS Assay for Inhibitors of JMJD2A-Tudor Domain. Potency, µM (series often up to 114 µM), for inactives: at the highest dose activity change, negative = inhibition, hits mostly inhibitors. Lysine-specific demethylase 4A (Homo sapiens), O75164. 390,000 compounds, 4.4% hits. AlphaScreen JMJD2A-Tudor / H3K4me3 peptide binding; note: % is set by controls: 0 for no effect and ±100 for the full control effect; nearly all actives have a fitted effect of over 50% in size
HP1b chromo inh: HTS for Inhibitors of HP1-beta Chromodomain Interactions with Methylated Histone Tails | Chromobox protein homolog 1 (Homo sapiens), P83916 | AlphaScreen HP1-beta / biotin-H3K9me3 peptide binding | Potency, µM (series often up to 114 µM), for the others: top-dose activity change, negative = inhibition, hits mostly inhibitors | 390,000 compounds, 0.56% hits | AID 540317, 2011; note: nearly all actives have a fitted effect of over 70% in size
Target sequence (P83916 whole entry, looked up): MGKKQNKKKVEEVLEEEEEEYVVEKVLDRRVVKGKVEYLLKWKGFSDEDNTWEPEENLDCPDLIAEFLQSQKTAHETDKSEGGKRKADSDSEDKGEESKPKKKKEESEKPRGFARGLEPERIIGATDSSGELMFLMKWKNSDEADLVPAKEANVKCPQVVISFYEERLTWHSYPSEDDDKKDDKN
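Compound inhibition of the preformed complex between 50 nM HP1-beta and 50 nM biotinylated H3K9me3 peptide was read by AlphaScreen. Buffer was PBS pH 7.4 with 0.01% Tween-20. Incubations ran 30 min at room temperature, with 10 ug/mL donor/acceptor beads.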
TDP1 block: qHTS Assay for Inhibitors of Tyrosyl-DNA Phosphodiesterase (TDP1); AID 485290, 2010; recombinant TDP1, AlphaScreen DNA substrate cleavage; 350,000 compounds, 0.28% hits; Tyrosyl-DNA phosphodiesterase 1 (Homo sapiens), Q9NUW8; Potency, µM (series often up to 130 µM), for inactives: at the top dose activity change, negative = inhibition, most hits filed as inhibitors; note: % is set by controls: 0 for no effect and ±100 for the full control effect; nearly all actives have a fitted effect of over 40% in size
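Enzyme-compound mixtures sat 15 min at room temperature, followed by a 5 min reaction with 15 nM final substrate and 10 min with AlphaScreen beads. Recombinant human Tdp1 was used at 1 nM final.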
Sfp inh: qHTS Assay for Inhibitors of Bacillus subtilis Sfp phosphopantetheinyl transferase (PPTase). 4'-phosphopantetheinyl transferase ffp (Bacillus subtilis), Q9F4F7. Biochemical Sfp PPTase activity, qHTS. Potency, µM, without a hit: largest response in the series, negative = inhibition, usual class: inhibitors. 310,000 compounds, 3.5% hits. AID 1490, 2009;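 note: the enzyme is Sfp with the accession as filed and its product quenches rhodamine fluorescence; 0% = enzyme reaction without inhibitor and -100% = no enzyme wells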
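Compounds were incubated with enzyme (final 15 nM) for 15 min at room temperature before substrate addition started the reaction. Fluorescence at 525 nm excitation, 598 nm emission was recorded immediately and after 30 minutes.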
BAZ2B inh: qHTS Assay for Inhibitors of BAZ2B; Bromodomain adjacent to zinc finger domain protein 2B (Homo sapiens), Q9UIF8; AID 504333, 2011; 360,000 compounds, 4.4% hits; AlphaScreen BAZ2B-H3K14Ac peptide displacement; Potency, µM (highest dose often 114 µM), inactives show at the highest dose activity change, negative = inhibition, usual class: inhibitors; note: % is set by controls: 0 for no effect and ±100 for the full control effect; nearly all actives have a fitted effect of over 60% in size
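AlphaScreen luminescence quantifies BAZ2B engagement of H3K14Ac peptide; the protein and biotinylated peptide are both at 50 nM final, buffer PBS pH 7.4 with 0.01% Tween-20, all steps at room temperature.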
G9a inh: qHTS Assay for Inhibitors of Histone Lysine Methyltransferase G9a. Potency, µM (top dose mostly 102 µM), without a hit: at the highest dose activity, negative = inhibition, actives largely listed as inhibitors. Histone-lysine N-methyltransferase EHMT2 (Homo sapiens), Q96KQ7. 350,000 compounds, 8.8% hits. G9a H3K9 monomethylation, AlphaScreen, 2 h; note: % is set by controls: 0 for no effect and ±100 for the full control effect; nearly all actives have a fitted effect of over 75% in size
Target sequence (Q96KQ7 913-1193 limits assumed): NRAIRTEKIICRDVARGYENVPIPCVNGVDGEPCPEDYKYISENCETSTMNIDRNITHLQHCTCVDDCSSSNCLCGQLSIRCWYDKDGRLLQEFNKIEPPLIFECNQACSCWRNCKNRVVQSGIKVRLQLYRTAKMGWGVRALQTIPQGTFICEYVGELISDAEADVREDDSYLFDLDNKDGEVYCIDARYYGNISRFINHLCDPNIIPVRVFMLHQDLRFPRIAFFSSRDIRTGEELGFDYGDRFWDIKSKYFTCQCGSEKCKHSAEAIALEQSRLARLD
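Readings reflect AlphaScreen signal from monomethyl-H3K9 antibody detection. HMT at 20 nM; substrate b-H3K9 500 nM; cofactor SAM 20 uM; 2 h RT reaction; compounds tested as titrations in qHTS with 15 min preincubation.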
Active calls of the source: *; ? = inconclusive; / = no result shown; [ ] = remark or other dose. Most compounds without a hit are left out; they make up all but 12% or so of the library. Calls come from the whole dose curve; as a rule, active = well fitted curve in the direction sought with a large enough effect; inconclusive = small, poorly fitted or top-dose-only effect, or another doubt; inactive = no such curve, though single readings can be large; an effect the other way counts as inactive or inconclusive. Potency is the fitted concentration of half-maximal effect.

SMILES	JMJD2A Tudor inh	HP1b chromo inh	TDP1 block	Sfp inh	BAZ2B inh	G9a inh
O=C(CSc1nnc(-c2ccc(F)cc2)o1)N1CCCCC1	0%	14%	9%	14%	4%	21%
O=C(CN1C(=O)c2ccccc2C1=O)N1CCN(C2c3ccccc3-c3ccccc32)CC1	-19%	15%	6%	9%	-2%	-5%[59 µM]
COc1cccc(NC(=O)C2CCCO2)c1 (stereo not drawn)	1%	21%	/	9%	3%	0%
COc1ccc(-c2[nH]n(-c3ccc([N+](=O)[O-])cc3)c(=O)c2C=NCc2ccccc2)cc1	-13%	31%	3%	-15%	-7%	-63%[59 µM]
CCOc1cc(/C=C2\C(=O)N(CCC#N)N=C2C)ccc1OCC(N)=O	-7%	59%	5%	27%	-7%	71µM*
COc1ccc(NC(=O)CN(C)CC(=O)NCc2ccc(C)cc2)cc1	-14%	18%	0%	/	-4%	18%[12.7 µM]
CCCC(c1nnnn1Cc1cccs1)N1CCN(C2CCCC2)CC1 (stereo not drawn)	56µM*	?	-1%	-3%	?	?
Cn1c2ccccc2c2c(C(=O)N3CCN(c4ccc(F)cc4)CC3)cn(C3CCCCC3)c(=O)c21	?	26%	5%	/	-1%	?
O=C(N/N=C\c1ccc(Br)o1)C1COc2ccccc2O1 (stereo not drawn)	40µM*	?	-9%	-1%	50µM*	?
COc1ccc(-c2cccc(C(=O)N3CCOCC3)c2)cc1	-16%	12%	/	11%	-6%	6%
COc1ccc(C(=O)N2CCN(S(=O)(=O)c3ccc(Cl)cc3)CC2)cc1S(=O)(=O)N1CCOCC1	-8%	32%	/	/	/	/
CNc1cccnc1C=NNC(N)=S	79µM*	28%	/	/	/	/
CCCCC(O)C(=O)Nc1cc(C(F)(F)F)ccc1Cl (stereo not drawn)	0%	/	-5%	/	/	/
Cc1cc(C)nc(NC(=S)NC(=O)c2ccccc2)n1	?	23%	/	10%	12%	19%
O=C(O)CSc1c(O)c2ccccc2[nH]c1=O	11µM*	27%	3%	10µM*	14µM*	4.5µM*
O=C(CN(Cc1ccccc1)S(=O)(=O)c1ccc(F)cc1)NCc1ccccn1	-14%	25%	/	-14%	-4%	24%
Cc1cc(=O)n(Cc2ccccc2Cl)c2c1c(C)nn2-c1ccccc1	29%	78%	2%	/	27%	58%[59 µM]
CCC(C)c1ccc(S(=O)(=O)N2CCN(S(=O)(=O)c3ccc(NC(C)=O)cc3)CC2)cc1 (stereo not drawn)	-16%	6%	-19%	11%	-20%	11%
Cc1cn(C2CCC(CO)O2)c(=O)[nH]c1=O (stereo not drawn)	-4%	13%	14%[56.1 µM]	13%	2%	25%
Cc1ccc(S(=O)(=O)NCC2CCC(C(=O)N(C)Cc3ccccc3)CC2)cc1 (stereo not drawn)	-17%	-15%	1%	/	2%	-8%[59 µM]
COc1ccc(C(=O)NCCn2cc(SCC(=O)Nc3nnc(C)s3)c3ccccc32)cc1	-21%	16%	/	/	/	/
COc1ccc(CCNC(=O)CSc2ccc3ccccc3c2)cc1OC	-19%	33%	5%	-28%	3%	25µM*
Cc1ccc2c(c1)c1c3n2CCN(C=O)C3CCC1 (stereo not drawn)	?	-15%	/	2%	?	50µM*
COC(=O)/C=C1/SC(=NC(=O)c2cccc([N+](=O)[O-])c2)NC1=O	-10%	43%	3%	-21%	?	20µM*
COc1cc(SC)ccc1C(=O)Nc1ccc(S(=O)(=O)Nc2nccc(C)n2)cc1	?	44%	5%	/	-8%	-14%[59 µM]
SMILES	JMJD2A Tudor inh	HP1b chromo inh	TDP1 block	Sfp inh	BAZ2B inh	G9a inh
COc1cc(C2SC(C)C(=O)N2CCc2ccccc2)cc(OC)c1OC (stereo not drawn)	-7%	31%	0%	-6%	-3%	50µM*
O=C(Nc1nc(-c2cc3ccccc3oc2=O)cs1)c1ccco1	-30%	27%	-6%	-20%	?	35µM*
CCOC(=O)N1CCC(Nc2c(NCCCN(CC)c3cccc(C)c3)c(=O)c2=O)CC1	?	-8%	5%	3%	?	50µM*
COc1ccc(N2CCN(C(=O)CN(Cc3ccc(Cl)cc3)S(C)(=O)=O)CC2)cc1	?	-21%	4%	5%	?	79µM*
Cc1ccc(S(=O)(=O)/N=C2\C=C(Nc3ccc(O)cc3)C(=O)c3ccccc32)cc1	5.6µM*	13µM*	11%	/	/	/
CCN1CCN(Cc2ccc(NC(=O)c3cc(NC(=O)c4cc5cccc(OC)c5o4)cc(OC)c3)cc2C(F)(F)F)CC1	?	8%	6%	45µM*	?	?
CCN1CCN(c2nc3c(C)cccn3c(=O)c2/C=C(\C#N)S(=O)(=O)c2ccc(Cl)cc2)CC1	?	?	5%	-17%	?	32µM*
CCCCCCOC(=O)Sc1nc2ccccc2o1	18%	24%	1%	45µM*	87%	?
CCC1=C(OC(=O)N(CC)CC)N2C(=O)OC(=NCC3CC3)[C@]2(C)[C@H]2C1=CC[C@H]1C(=O)N(c3ccccc3)C(=O)[C@H]12	/	/	9%	13%	/	/
CCOC(=O)c1cnc(-n2nc(C)cc2C)nc1Nc1ccc2c(c1)OCO2	/	/	-4%	4%	-25%	?
O=C(NCC1(c2ccccc2)CCCC1)c1ccco1	-1%	28%	3%	6%	-2%	8%
Cc1ccccc1NC(=O)COC(=O)[C@@H]1CCCN1C(=O)c1cccs1	-12%	-14%	0%	/	/	/
O=C(Nc1ccc2c(c1)OCO2)N1CCC(CO)(CC2CCCCO2)CC1 (stereo not drawn)	-20%	9%[57 µM]	6%	21%	-4%	5%
Cc1nc2ccccc2nc1N1CCCCC1	63%	96%	3%	4%	44%	64%
O=C(CP(=O)(c1ccccc1)c1ccccc1)Nc1nc2ccc(Cl)cc2s1	-5%	2%	6%	6%	-17%	-3%
COc1ccc(N2CCC(CNC(=S)Nc3cccc(OC)c3)C2)cc1 (stereo not drawn)	/	/	9%	-9%	16µM*	?
